In PubChem BioAssay AID1159580 (chemical genetic matrix, 2015):
About 2,000 (36%) of roughly 5,500 compounds were called active. Another 18% or so got no clear call; they are omitted. No stated cut-off is given here; in the data, active means normalized growth mostly below about 0.91 (no sharp cut-off); inconclusive means no clear call, values can overlap the other calls; inactive means mostly above about 0.92. The list shows a part of the results.

Experiment: chemical genetic growth profiling, strain panel (AID 1159580);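 further: tested at 20 µM; growth read once vehicle control cultures reached saturation at 30 °C; 1 = growth at the plate median or of vehicle wells; lower values mean less growth of the strain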
Settings: growth OD

Measured: normalized growth

C[C@H]1COc2c(N3CCN(C)CC3)c(F)cc3c(=O)c(C(=O)O)cn1c23
inactive: S. cerevisiae deletion strains, locus YJR075W, strain HOC1, active compounds read low 0.991 | S. cerevisiae deletion strains, locus YKL009W, strain mrt4, active compounds read low 1.01 | S. cerevisiae deletion strains, locus YKL068W, active compounds read low 1 | S. cerevisiae deletion strains, locus YKL085W, strain MDH1 (second series), active compounds read low 1.01 | S. cerevisiae deletion strains, locus YKL085W, strain MDH1, active compounds read low 1.01 | S. cerevisiae deletion strains, locus YKL160W, strain elf1, active compounds read low 1.01 | S. cerevisiae deletion strains, locus YKL190W, strain CNB1, active compounds read low 0.998 | S. cerevisiae deletion strains, locus YKR001C, strain vps1, active compounds read low 1.03 | S. cerevisiae deletion strains, locus YKR026C, strain gcn3, active compounds read low 1.02 | S. cerevisiae deletion strains, locus YKR091W, strain srl3, active compounds read low 1.03 | S. cerevisiae deletion strains, locus YLL001W, strain dnm1, active compounds read low 1.04 | S. cerevisiae deletion strains, locus YLL026W, active compounds read low 1.03 | S. cerevisiae deletion strains, locus YLL041C, strain sdh2, active compounds read low 1.02 | S. cerevisiae deletion strains, locus YLR027C, strain aat2, active compounds read low 1.03 | S. cerevisiae deletion strains, locus YLR039C, strain RIC1, active compounds read low 1.01 | S. cerevisiae deletion strains, locus YLR058C, strain SHM2, active compounds read low 1.01 | S. cerevisiae deletion strains, locus YLR102C, strain apc9, active compounds read low 1.01 | S. cerevisiae deletion strains, locus YLR113W, strain HOG1, active compounds read low 1.03 | S. cerevisiae deletion strains, locus YLR221C, strain rsa3, active compounds read low 0.984 | S. cerevisiae deletion strains, locus YLR258W, strain gsy2, active compounds read low 1.02 | S. cerevisiae deletion strains, locus YLR262C, strain YPT6 (second series), active compounds read low 1.02 | S. cerevisiae deletion strains, locus YLR262C, strain YPT6, active compounds read low 1.01 | S. cerevisiae deletion strains, locus YLR268W, strain sec22, active compounds read low 1 | S. cerevisiae deletion strains, locus YLR320W, strain mms22, active compounds read low 1.02 | S. cerevisiae deletion strains, locus YLR330W, strain CHS5, active compounds read low 1 | S. cerevisiae deletion strains, locus YLR342W, strain FKS1 (second series), active compounds read low 0.984 | S. cerevisiae deletion strains, locus YLR342W, strain FKS1, active compounds read low 1.03 | S. cerevisiae deletion strains, locus YLR357W, strain rsc2, active compounds read low 1.02 | S. cerevisiae deletion strains, locus YLR370C, strain arc18, active compounds read low 1.03 | S. cerevisiae deletion strains, locus YLR371W, strain rom2, active compounds read low 1 | S. cerevisiae deletion strains, locus YLR384C, strain iki3, active compounds read low 1.03 | S. cerevisiae deletion strains, locus YLR418C, strain cdc73, active compounds read low 1.02 | S. cerevisiae deletion strains, locus YML016C, strain PPZ1, active compounds read low 1.01 | S. cerevisiae deletion strains, locus YML032C, strain rad52, active compounds read low 0.965 | S. cerevisiae deletion strains, locus YML120C, strain ndi1, active compounds read low 1.01 | S. cerevisiae deletion strains, locus YML124C, strain tub3, active compounds read low 1.02 | S. cerevisiae deletion strains, locus YMR058W, strain fet3, active compounds read low 1.02 | S. cerevisiae deletion strains, locus YMR078C, strain ctf18, active compounds read low 1.02 | S. cerevisiae deletion strains, locus YMR125W, strain sto1, active compounds read low 1.02 | S. cerevisiae deletion strains, locus YMR129W, active compounds read low 1.03 | S. cerevisiae deletion strains, locus YMR205C, strain PFK2, active compounds read low 0.985 | S. cerevisiae deletion strains, locus YMR223W, strain ubp8, active compounds read low 1.01 | S. cerevisiae deletion strains, locus YMR231W, strain pep5, active compounds read low 1.03 | S. cerevisiae deletion strains, locus YMR263W, strain SAP30, active compounds read low 0.991 | S. cerevisiae deletion strains, locus YMR307W, strain GAS1, active compounds read low 1.04 | S. cerevisiae deletion strains, locus YNL067W, strain RPL9B, active compounds read low 1 | S. cerevisiae deletion strains, locus YNL071W, strain lat1, active compounds read low 1 | S. cerevisiae deletion strains, locus YNL128W, strain TEP1, active compounds read low 0.975 | S. cerevisiae deletion strains, locus YNL153C, strain GIM3, active compounds read low 1 | S. cerevisiae deletion strains, locus YNL183C, strain NPR1, active compounds read low 0.97 | S. cerevisiae deletion strains, locus YNL209W, strain ssb2, active compounds read low 1.01 | S. cerevisiae deletion strains, locus YNL233W, strain BNI4, active compounds read low 1.01 | S. cerevisiae deletion strains, locus YNL248C, strain rpa49, active compounds read low 1.03 | S. cerevisiae deletion strains, locus YNL250W, strain rad50, active compounds read low 1.01 | S. cerevisiae deletion strains, locus YNL271C, strain bni1, active compounds read low 1.01 | S. cerevisiae deletion strains, locus YNL298W, strain CLA4, active compounds read low 1.02 | S. cerevisiae deletion strains, locus YNL307C, strain MCK1, active compounds read low 1.03 | S. cerevisiae deletion strains, locus YNL322C, strain KRE1 (second series), active compounds read low 1.03 | S. cerevisiae deletion strains, locus YNL322C, strain KRE1, active compounds read low 0.999 | S. cerevisiae deletion strains, locus YNR049C, strain mso1, active compounds read low 1.01 | S. cerevisiae deletion strains, locus YNR052C, strain pop2, active compounds read low 1.02 | S. cerevisiae deletion strains, locus YOL006C, strain TOP1, active compounds read low 1.05 | S. cerevisiae deletion strains, locus YOL012C, strain htz1 0.78 | S. cerevisiae deletion strains, locus YOL147C, strain pex11, active compounds read low 1.01 | S. cerevisiae deletion strains, locus YOR001W, strain rrp6, active compounds read low 1.02 | S. cerevisiae deletion strains, locus YOR061W, strain CKA2, active compounds read low 1.01 | S. cerevisiae deletion strains, locus YOR069W, strain VPS5, active compounds read low 0.995 | S. cerevisiae deletion strains, locus YOR070C, strain gyp1, active compounds read low 1.02 | S. cerevisiae deletion strains, locus YOR080W, strain dia2, active compounds read low 1.04 | S. cerevisiae deletion strains, locus YOR083W, strain WHI5, active compounds read low 1.03 | S. cerevisiae deletion strains, locus YOR106W, strain vam3, active compounds read low 1.01 | S. cerevisiae deletion strains, locus YOR136W, strain idh2, active compounds read low 1.02 | S. cerevisiae deletion strains, locus YOR144C, strain elg1, active compounds read low 1.01 | S. cerevisiae deletion strains, locus YOR184W, strain ser1, active compounds read low 1.02 | S. cerevisiae deletion strains, locus YOR231W, strain MKK1, active compounds read low 0.996 | S. cerevisiae deletion strains, locus YOR265W, strain rbl2, active compounds read low 1.03 | S. cerevisiae deletion strains, locus YOR270C, strain vph1, active compounds read low 1.07 | S. cerevisiae deletion strains, locus YOR290C, strain snf2, active compounds read low 1.03 | S. cerevisiae deletion strains, locus YOR316C, strain cot1, active compounds read low 1.02 | S. cerevisiae deletion strains, locus YPL051W, strain arl3, active compounds read low 1.03 | S. cerevisiae deletion strains, locus YPL055C, strain LGE1, active compounds read low 0.997 | S. cerevisiae deletion strains, locus YPL078C, strain atp4, active compounds read low 1.02 | S. cerevisiae deletion strains, locus YPL106C, strain sse1, active compounds read low 0.991 | S. cerevisiae deletion strains, locus YPL240C, strain hsp82, active compounds read low 1.01 | S. cerevisiae deletion strains, locus YPL241C, strain CIN2, active compounds read low 1.01 | S. cerevisiae deletion strains, locus YPL256C, strain CLN2, active compounds read low 0.958 | S. cerevisiae deletion strains, locus YPR119W, strain clb2, active compounds read low 1.01 | S. cerevisiae deletion strains, locus YPR141C, strain kar3, active compounds read low 1.02 | S. cerevisiae deletion strains, locus YPR163C, strain tif3, active compounds read low 1.03 | S. cerevisiae deletion strains, locus YPR167C, strain met16, active compounds read low 1.02 | S. cerevisiae deletion strains, strain wtn01, active compounds read low 1.01 | S. cerevisiae strains, strain wild type, active compounds read low 0.981
